Assay results: PubChem BioAssay AID488 (PCMD, 2006)
In all, about 62,000 compounds went through this assay and about 40 (0.06%) were called active. Shown is part of a subset that was picked to be rich in actives. A number with no mark means an inactive call. Cut-off read from the data, not from the text of the source: active = inhibition above about 22% (passing the limit was not always enough); inconclusive = no clear call, values can overlap the other calls.

These compounds were tested against Cathepsin B (Homo sapiens) (UniProt P07858) (assay: cathepsin B inhibitors from pooled compounds, primary screen, biochemical, compound mixtures, AMC fluorescence (AID 488;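 note: 0% = enzyme without compound and 100% = no enzyme blank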)). Conditions: Purified cathepsin B, AMC dipeptide fluorescence, hits give high values,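 ten-compound pools at 5 µM per compound and 50 µM total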.
In the case of `Cc1cc(C)nc(-n2nc(C)cc2NC(=O)c2ccc(Br)o2)n1`, the inhibition is reported as 6.29%. `Cc1cc(Cl)c(S(=O)(=O)NCc2cccnc2)cc1OCC(N)=O` was tested, and the inhibition was 7.41%. With `CC(C)c1ccc(NS(=O)(=O)c2cn(C)c(=O)n(C)c2=O)cc1` the inhibition was 3.38%. `O=C1c2oc3ccc(Br)cc3c(=O)c2C(c2cccc(F)c2)N1CCO` (configuration not stated) showed an inhibition of -5.69%. For `CCN1CCN(c2c(Cl)cccc2NC(=O)c2ccc(Br)o2)CC1`, the inhibition was 5.68%. For `COC(=O)c1cc(C(=O)CSc2nc(C)cc(C)n2)ccc1O`, the inhibition was 1.56%. With `COc1ccc(-c2nc(CS(=O)CC(=O)N3CCc4ccccc4C3)c(C)o2)cc1` (configuration not stated) the inhibition was 4.29%. For `O=C(NCc1ccccn1)c1c(O)c2c([nH]c1=O)CCCC2`, the inhibition was 4.33%. `CCN(C(=O)CSc1ncn[nH]1)c1cccc2ccccc12` showed an inhibition of 5.46%. For `CN(C)/C=C/c1c(C#N)c(=O)ncn1Cc1ccccc1`, the inhibition was 4.44%. Compound `COc1cc(=O)[nH]c(=O)n1C(=O)Cc1ccccc1` has an inhibition of 3.21%. `CCOc1ccc2[nH]c(=O)c(CN(Cc3nnnn3Cc3ccccc3)CC3CCCO3)cc2c1` (configuration not stated) was tested, and the inhibition was 3.02%. With `CC1(C)Oc2ccc(C(=O)N3CCOCC3)cc2N(CC(=O)Nc2ccccc2)C1=O` the inhibition was -0.39%. Work on `CCCOc1ccc(NC(=O)C2CCCNC2=O)cc1` (configuration not stated) yielded an inhibition of 0.055%. In the case of `O=C(CSc1nnnn1-c1ccc2c(c1)CCC2)Nc1ccc2c(c1)OCCO2`, the inhibition is reported as 0.15%. For `Oc1ccc(-c2csc(Nc3cccnc3)n2)cc1`, the inhibition was 2.75%. In the case of `CSC1=N/C(=C\C=C\c2cccs2)C(=O)S1`, the inhibition is reported as 9%. In the case of `CC12COC3(C(=O)Nc4ccc(Cl)cn4)CC1CCC32C` (configuration not stated), the inhibition is reported as 2.24%. Work on `COC(=O)C1=C(C)NC(=O)NC1/C=C/c1ccccc1` (configuration not stated) yielded an inhibition of 4.12%. `O=c1cc(CO)oc(CN2CCC(Cc3ccccc3)CC2)c1O` was tested, and the inhibition was -2.05%. Compound `COc1ccc(NC(=O)Nc2cccc3cccnc23)cc1` has an inhibition of 3.29%. With `Cc1ccc(C2c3c(oc4ccc(C)cc4c3=O)C(=O)N2CCCN2CCOCC2)cc1` (configuration not stated) the inhibition was 3.25%. In the case of `C=CCOc1ccc(C2/C(=C(\O)c3c(C)[nH]c(C(=O)OC)c3C)C(=O)C(=O)N2CCN(C)C)cc1` (configuration not stated), the inhibition is reported as -5.12%. `O=C(CC1Nc2ccccc2NC1=O)Nc1ccccc1` (configuration not stated) was tested, and the inhibition was 2.4%. Compound `COc1cc2c(cc1NC(=O)CN1CCN(S(=O)(=O)c3ccc(F)cc3)CC1)oc1ccccc12` has an inhibition of 2.98%. `Cc1ccc2nc(NCCCNC(=O)c3cnccn3)c(C#N)cc2c1` was tested, and the inhibition was 1.1%. For `O=C(CCN1C(=O)C2C3C=CC(C3)C2C1=O)Nc1ccccc1F` (configuration not stated), the inhibition was 1.56%. `O=C(CCS(=O)(=O)c1cccc2nonc12)NCCc1ccccc1Cl` was tested, and the inhibition was 4.8%. Work on `CC(C)(C)Nc1c(N)c(=O)oc2ccccc12` yielded an inhibition of 1.79%. In the case of `CC1=C(C(N)=O)C(c2ccc3c(c2)OCO3)n2nc(-c3cccc(C)c3)nc2N1` (configuration not stated), the inhibition is reported as -4.66%. `CCOc1c(N2CCCCC2)c(=O)c1=O` was tested, and the inhibition was -3.57%. `CC(C)c1ccc(-c2nn[nH]n2)cc1` showed an inhibition of 4.54%. `O=c1[nH]nc(CSCc2ccccc2Cl)[nH]1` gave an inhibition of 4.72%. `COc1ccc(OC)c(C(=O)CSc2nnc(-c3cccs3)o2)c1` showed an inhibition of -2.44%. `C=CCn1c(SCc2cc(C(=O)OC)c(C)o2)nnc1-c1ccncc1` was tested, and the inhibition was -5.06%. With `Cc1noc(C)c1S(=O)(=O)Nc1ccc(C(=O)O)cc1` the inhibition was 5.64%. `Cc1ccc(Cn2nnc3c(=O)n(CC(=O)N4CCCCC4)cnc32)cc1` showed an inhibition of -4.83%. With `Cc1ccc(S(=O)(=O)N2CCN(C(=O)CCC(=O)NC3CCCc4ccccc43)CC2)cc1` (configuration not stated) the inhibition was 1.64%. For `CC1=CC(C)(C)N(C(=O)CSc2nnc(-c3ccccc3)o2)c2ccc(C)cc21`, the inhibition was 1.93%. Work on `O=C(Cn1cc(C(=O)c2cccs2)c2ccccc21)NCc1cccs1` yielded an inhibition of -1.35%. `CS(=O)(=O)c1ccc2nc(NC(=O)C3C4C=CC(C4)C3C(=O)O)sc2c1` (configuration not stated) gave an inhibition of 0.27%. `CCOC(=O)c1cc2occc2n1CC(=O)N1CCN(C(=O)c2ccco2)CC1` showed an inhibition of 0.785%. Compound `CCC1CCCCN1CCNC(=O)c1[nH]c(C)c(C(C)=O)c1C` (configuration not stated) has an inhibition of 4.44%. In the case of `CC(=O)c1c(C)[nH]c(C(=O)NCCCN2CCCC2)c1C`, the inhibition is reported as 3.25%. Compound `Cn1c(=O)c2c(nc(N3CCCCCC3)n2CC(=O)c2ccc(Br)cc2)n(C)c1=O` has an inhibition of 6.96%. In the case of `CCn1c(=O)cc(SCC(=O)NCc2ccc3c(c2)OCO3)c2ccccc21`, the inhibition is reported as 1.53%. Compound `O=C(c1ccc(=O)[nH]c1)N(Cc1ccco1)C1(C(=O)NC2CCCCC2)CCCCC1` has an inhibition of 2.12%. Compound `COc1ccc(OCCCC(=O)Nc2nnc(C3CCCO3)s2)cc1` (configuration not stated) has an inhibition of -2.29%. In the case of `Cc1cc(NC(=O)COn2nnc3ccccc32)no1`, the inhibition is reported as 1.15%. `Cc1cc(NC(=O)COC(=O)c2ccc(F)c(S(=O)(=O)N3CCOCC3)c2)no1` was tested, and the inhibition was 5.21%. With `COC(=O)C1C(=O)CC(C)(O)C(C(=O)OC)C1c1ccc2c(c1)OCO2` (configuration not stated) the inhibition was 1.84%. `Cn1c(=O)c2c(n(Cc3ccccc3)c1=O)NC(=O)C2CC(=O)N1CCc2ccccc2C1` (configuration not stated) showed an inhibition of 0.76%. `CCC(C)Sc1nc(C)nc2c1c(=O)n(C)c(=O)n2C` (configuration not stated) showed an inhibition of 2.91%. `CCOC(=O)CSc1nnc(CNC(=O)c2cccs2)n1-c1ccccc1` gave an inhibition of 3.94%. Work on `O=C1CC(c2ccccc2)C(=O)N1c1cccc(O)c1` (configuration not stated) yielded an inhibition of -1.1%. With `COCCOC(=O)C1=C(C)N=c2s/c(=C\c3cccs3)c(=O)n2C1c1cccs1` (configuration not stated) the inhibition was 5.37%. Compound `CN1CCN(CC(=O)C23CC4CC(CC(C4)C2)C3)CC1` has an inhibition of -16%. `Cc1nc2nc[nH]n2c(=O)c1NC(=O)c1cccc(OCC(C)C)c1` showed an inhibition of 0.08%. Compound `CN(CCCC(=O)Nc1nccs1)S(=O)(=O)c1ccc(Cl)cc1` has an inhibition of 3.83%. `Cc1cc(Nc2ccc(Br)cc2F)n2ncnc2n1` showed an inhibition of -2.18%. In the case of `COc1cccc(C(CC(=O)NCCN2CCOCC2)NS(=O)(=O)c2ccc(C)cc2)c1OC` (configuration not stated), the inhibition is reported as -2.29%. `O=C(NC(c1ccccc1)c1ccccc1)N1CCN(CCO)CC1` gave an inhibition of 3.62%. Compound `Cc1ccc(-c2noc(-c3ccccc3C(=O)NCC3CCCO3)n2)cc1` (configuration not stated) has an inhibition of -4.67%. `CC(C)(C)NC(=O)NC(=O)COC(=O)Cn1c(C(F)(F)F)nc2ccccc21` was tested, and the inhibition was 0.995%. With `CC1Oc2ccccc2N(Cc2cccnc2)C1=O` (configuration not stated) the inhibition was 4.41%. Work on `O=C(Nc1ccc(Cl)cc1)c1ccsn1` yielded an inhibition of -2.12%. `O=C(NCCN1CCOCC1)c1ccc2c(c1)ncn2C1CCCC1` was tested, and the inhibition was 2.62%. Compound `COc1ccc(NS(=O)(=O)c2ccc(NC(C)=O)cc2)cc1OC` has an inhibition of 2.73%. Compound `COc1ccc(C(C)=O)cc1COC(=O)Cn1cnc2ccccc2c1=O` has an inhibition of -0.265%. `COC(=O)c1c(NC(=O)CCN2CCOCC2)sc2c1CCCC2` was tested, and the inhibition was 3.41%. With `O=C(Cn1c(-c2cncs2)nc2ccccc21)NC1CCCC1` the inhibition was 1.92%. For `Cc1nc2cc(S(=O)(=O)C(F)(F)F)ccc2s1`, the inhibition was 1.09%. In the case of `Cc1ccccc1S(=O)(=O)Cc1ccc(C(=O)NCCN2CCCCC2C)o1` (configuration not stated), the inhibition is reported as 3.67%. Compound `CC(C)C(c1nnnn1Cc1ccccc1)N1CCC(C(N)=O)CC1` (configuration not stated) has an inhibition of -1.51%. Compound `COC(=O)COc1ccc(S(=O)(=O)Nc2ccc(NC(C)=O)cc2)cc1` has an inhibition of 0.2%. `CCCCN(CC)C(=O)CN(C)S(=O)(=O)c1cccc2nsnc12` was tested, and the inhibition was 0.445%. `Cc1ccc(N2CCN(S(=O)(=O)c3ccc(F)cc3)CC2)c(C)c1` showed an inhibition of -2.33%. `N#CCCn1ncc2ccccc21` gave an inhibition of -3.63%. In the case of `O=C(NCc1cccnc1)c1ccc(CS(=O)(=O)c2ccc(Br)cc2)o1`, the inhibition is reported as 3.93%. With `C=CCn1c(N)c(C(=O)OCC(C)C)c2nc3ccccc3nc21` the inhibition was -4.76%. `Cc1ccc(C(=O)CSc2nnc(Cn3nnc4ccccc43)n2C)cc1` was tested, and the inhibition was -0.39%. Compound `CCOC(=O)CSc1nnc(CNC(=O)c2cccs2)n1-c1cc(OC)ccc1OC` has an inhibition of 0.53%. In the case of `CCOC(=O)c1ccc2[nH]c(C)c(CN3CCN(C)CC3)c(=O)c2c1`, the inhibition is reported as 6.62%. `CCCCNC(=O)c1ccccc1NC(=O)c1ccccc1N(C)S(C)(=O)=O` gave an inhibition of 7.15%. For `CCOC(=O)c1c(CN2CCOCC2)n(-c2ccccc2)c2ccc(O)cc12`, the inhibition was 4.31%. Compound `CCC(=O)c1ccc(OCC(O)CN2CCN(c3cccc(C(F)(F)F)c3)CC2)cc1` (configuration not stated) has an inhibition of 2.81%. Compound `Cn1c(SCC(=O)N2CCOCC2)nnc1-c1ccc(NC(=O)c2ccccc2F)cc1` has an inhibition of -2.64%. Compound `COc1ccc(OC)c(NC(=O)CSc2nc3cccnc3n2C)c1` has an inhibition of -8.48%. `CCOc1cc(-c2nc3cc(C)ccn3c2NCC2CCCO2)ccc1O` (configuration not stated) was tested, and the inhibition was -4.66%. Compound `CCCC(CCC(=O)OC)(C(=O)OCC)c1csc(N)n1` (configuration not stated) has an inhibition of 6.54%. Work on `CC1Cc2cc(/C(O)=C3\C(=O)C(=O)N(CCN4CCOCC4)C3c3ccccc3F)ccc2O1` (configuration not stated) yielded an inhibition of 3.23%. `CCOC(=O)C1=C(C)N=c2s/c(=C\C(=O)OC)c(=O)n2C1c1ccc(OC)cc1` (configuration not stated) gave an inhibition of 4.36%. `Cc1nc2ccc(S(=O)(=O)NC(C(=O)N3CCCCCC3)C(C)C)cc2s1` (configuration not stated) was tested, and the inhibition was 6.23%. With `COCC(=O)Nc1nnc(COc2ccccc2)s1` the inhibition was -8.97%. With `CCOC(=O)N1CCC(C(N)=O)CC1` the inhibition was 7.54%. Compound `C=CCNC(=O)c1cc(-c2ccccc2O)on1` has an inhibition of -1.28%. `O=C(O)CCN1C(=O)CC2(CCCCC2)C1=O` gave an inhibition of -0.755%. For `CN1CCN(C(=O)C2C3C=CC(C3)C2C(=O)O)CC1` (configuration not stated), the inhibition was 5.22%. `O=C(CSc1nnc(-c2ccco2)n1Cc1ccccc1)NC(=O)NCc1ccco1` gave an inhibition of -0.985%. `CC(C)C[C@H](NC(=O)[C@@H]1O[C@H]1C(=O)O)C(=O)NCCCCN=C(N)N` was tested, and the inhibition was 99.7% (active). `CCCc1nc(N)nc2c1C(=O)CC(C)(C)C2` showed an inhibition of 3.17%. Work on `Cc1cc(-n2nc(C)cc2C)n2ncc(-c3ccccc3)c2n1` yielded an inhibition of -1.95%. `Nc1nonc1-c1nc2ccccc2n1Cc1ccc(F)cc1` was tested, and the inhibition was 79.6% (active). With `N#Cc1cccc(NC(=O)CCC2CCCC2)c1` the inhibition was 0.985%. Work on `CCCS(=O)(=O)N1CCCC(C(=O)NCCN2CCCCC2C)C1` (configuration not stated) yielded an inhibition of 3.97%. In the case of `CCN(CC)C(=O)c1sc(NC(=O)c2ccco2)c(C#N)c1C`, the inhibition is reported as 7.73%. `Cc1nnc(SCC(=O)NCc2ccccc2)s1` was tested, and the inhibition was -1.96%.
